Measured values reported in PubChem BioAssay AID774 (SRMLSC, 2007).
In all, about 65,000 compounds went through this assay and about 15 (0.02%) were called active.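 How the source made its calls: active means single-dose screening hits from any of four coupled enzyme assays that gave an IC50 when retested across doses; inconclusive means no clear call, values can overlap the other calls; inactive means the rest.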 These entries were drawn from the full list.

Assay: inhibitors of PK/LDH coupling enzymes, profiling panel, artefact control, biochemical, MLSMR library (AID 774);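 further: the DPM-DC format reads NADH fluorescence rather than 340 nm absorbance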
Conditions: coupled PK/LDH NADH assays, four targets; at 10 µM; active compounds read high

inhibition, inactive:
COc1cc(OC)cc(C(=O)Nc2ccc(-c3nc4ccccc4o3)c(O)c2)c1 9%
CC1(C)C(=O)Nc2ccccc2N1C(=O)COC(=O)Cn1cnc2ccccc2c1=O 11%
CC1CCCCC1NC(=O)CCS(=O)(=O)c1cccc2nonc12 (stereo not drawn) 2%
c1csc(CN2CCN(Cc3cccs3)C2c2cccs2)c1 5%
O=C(CSc1nnc(Cc2ccccc2)n1-c1ccccc1)N1CCOCC1 5%
CCc1c(O)nc(SCC(=O)N2CCCCC2)n(-c2ccccc2C)c1=O 11%
O=C(NC1CCN(Cc2ccccc2)CC1)c1ccccc1F 1%
Cc1ccc(NC(=O)c2cc(-c3ccc(C)o3)nc3ccccc23)nc1 5%
CCOC(=O)C1CCN(C(=O)Cc2c(C(=O)O)[nH]c3ccccc23)CC1 1%
Cc1ccn2cc(C(=O)NC3CCN(Cc4ccccc4)CC3)nc2c1 4%
CC1Cc2ccccc2N1C(=O)CSc1nc2ccccc2o1 (stereo not drawn) 4%
COC(=O)CN(c1cccc(C(C)=O)c1)S(C)(=O)=O 6%
C[N+](C)(C)CCOP(=O)([O-])OC[C@H](O)CO 2%
COc1ccc(OC)c(C(=O)c2coc3ccc(OC)cc23)c1 0%
Cc1cc(C)nc(NC2=NCC(=O)N2c2ccc(Cl)cc2)n1 2%
Nc1ccc(-n2nncc2-c2ccco2)cc1 3%
CCOC(=O)CSc1nnc(CNC(=O)c2ccco2)n1-c1ccc(F)cc1 5%
CCOC(=O)C1C(=O)NC(N2CCN(c3ccccc3)CC2)=NC1c1ccco1 (stereo not drawn) 7%
O=C(O)C1CCCN1S(=O)(=O)c1ccc2c(c1)CCC2 (stereo not drawn) 8%
CNC(=O)n1ccc(C(=O)N2CCCCC2)n1 2%
Cc1ccc(-c2ccc(=O)n(CC(=O)NCCCN3CCCCC3)n2)cc1 8%
CN(Cc1ccccc1)c1nc2c(c(=O)[nH]c(=O)n2C)n1CCSc1nc2ccccc2[nH]1 4%
COC(=O)C(C)N(C#N)c1nc(C)nc(C)n1 (stereo not drawn) 9%
CCOc1ccc(NC(=O)Nc2ccc(N(C)C(C)=O)cc2)cc1 4%
CC(c1ccco1)N(C(=O)c1ccc(S(=O)(=O)N2CCCCC2)cc1)c1ccccn1 (stereo not drawn) 1%
Cc1ccc(-c2nc(COC(=O)c3c(C)noc3C)cs2)cc1 7%
COc1ccc(OCc2cccc(C(=O)N3CCCC3)c2)cc1 9%
CCOC(=O)N1CCN(C(=O)c2ccc(CN(c3ccc(C)c(C)c3)S(C)(=O)=O)cc2)CC1 2%
